This is part of a sample that, as a whole, favours compounds with a hit. Of some 83,000 tested, about 20% had one in any assay.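 A percent growth of 40 corresponds to 60% growth inhibition; 0 means no net growth; -100 means all cells died. Active threshold: below 10.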 Values without a mark were called inactive. Active and inactive are the calls of the source.
What follows are molecules tested on HCT-116 colon (assay: NCI-60 one-dose screen, 48 h (100 = growth as untreated, 0 = no growth, -100 = all killed)). Details: 10 µM unless noted.

Row | SMILES | growth
1 | [2H]C([2H])([2H])Oc1ccc(F)cc1/C=C/C(=O)/C=C(O)/C=C/c1cc(F)ccc1OC([2H])([2H])[2H] | 83.9%
2 | C=CC(=O)Nc1ccc(Nc2nccc(-c3ccc(N4CCCC4)c(C#N)c3)n2)cc1 | 24.8%
3 | N#CC1=C(N)Oc2ccc3ccccc3c2C1c1ccc([N+](=O)[O-])cc1 (stereo not drawn) | 85.5%
4 | CCOC(=O)c1nn(CC(O)c2ccccc2)c(NC(=O)Nc2cccc(F)c2)c1C (stereo not drawn) | 96.4%
5 | Nn1c(=O)c(=O)[nH]c2c(cnn2-c2ccccc2)c1=O | 108%
6 | O=[N+]([O-])c1cc(NS(=O)(=O)c2ccccc2)ccc1NS(=O)(=O)c1ccccc1 | 87.1%
7 | C=C1C(=O)O[C@H]2[C@H]1CC/C(COC(=O)NCc1ccc(Cn3c(=O)sn(-c4ccc(C#N)cc4)c3=O)cc1)=C\CC[C@@]1(C)O[C@@H]21 | 25.4%
8 | Cc1nc2c(c(=O)[nH]1)C(c1ccccc1)c1ccc3ccccc3c1O2 (stereo not drawn) | 21.3%
9 | COC1=C(C)C(=O)N2[C@@H]1[C@H](c1ccccc1)OC21C=CC(=O)C=C1 | -51% (active)
10 | COc1cccc(CCNc2ncnc3c2ncn3Cc2nnc3c4ccccc4c(Cl)nn23)c1 | 39.6%
11 | Fc1ccc(Cn2cc(CSc3nc4ccccc4o3)nn2)cc1 | 92.3%
12 | CC(=O)ON1CCCC(P(=O)(OCCSC(=O)C(C)(C)C)OCCSC(=O)C(C)(C)C)C1=O (stereo not drawn) | 10.5%
13 | O=c1cc(-c2ccccc2)[nH]c2ncc(-c3ccc(F)cc3)n12 | 51.3%

— PubChem BioAssay (NCI)
